The whole screen tested about 420,000 compounds, of which about 50,000 (12%) were called active. Not shown: some 26% with an inconclusive outcome. The sample as a whole holds a higher share of actives than the screen did. Values without a mark were called inactive. Calls come from the whole dose curve; as a rule, active = well fitted inhibition curve with a large enough effect; inconclusive = small, poorly fitted or top-dose-only effect; inactive = flat fitted curve, though single readings scatter.
Test: qHTS for Inhibitors of human tyrosyl-DNA phosphodiesterase 1 (TDP1): qHTS in cells in presence of CPT; note: nearly all actives have a fitted effect of over 55% in size
Details: chicken DT40 Tdp1-/-;hTDP1 cells + 20 nM CPT, ATP luminescence, 48 h; series mostly up to 46.2 µM; activity change, negative = growth inhibition: at the top concentration
In short: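 Chicken DT40 Tdp1-/- cells complemented with human TDP1, 400 cells/well, exposed to compounds plus 20 nM camptothecin for at least 48 h at 37 C; viability read as ATP content by CellTiter-Glo luminescence.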
% is set by controls: 0 for no effect and ±100 for the full control effect; potency is the fitted concentration of half-maximal effect.

Compound | activity change, negative = growth inhibition [%] | Potency
Cc1nnc(NC(=O)CCCOc2ccccc2)s1 | -8.05 | 
CCOc1cccc(C(=O)Nc2cnn(Cc3ccccc3)c2)c1 | -15.9 | 
COc1ccc(/C=C2\SC(=S)N(CCC(=O)N3CCOCC3)C2=O)cc1OC | -2.91 | 
COc1cccc(CN(C)CC(O)COC(c2ccccc2)c2ccccc2C)c1 (centres undefined) |  | 20.6 µM (active)
COc1cc(C(=O)N2CCC(c3ccncc3)CC2)cc(OC)c1OC | -4.5 | 
Cc1cc(S(=O)(=O)N2CCOCC2)ccc1OCC(=O)N1CCOCC1 | -7.17 | 
CCC1(C(=O)c2ccccc2)C(c2cccc([N+](=O)[O-])c2)C1(C(=O)OC)C(=O)OC (centres undefined) |  | 23.1 µM (active)
O=C(c1ncn2c1c(=O)[nH]c1ccccc12)N1CCc2ccccc2C1 | -1.67 | 
O=C(CCC(=O)N/N=C/c1ccc(Br)o1)N/N=C/c1ccc(Br)o1 | -1.67 | 
Clc1ccc(-c2cccc3nccn23)cc1 | -7.35 | 
Cc1ccc(/C=C(\C#N)C(=O)Nc2cccc3ncccc23)o1 |  | 16.4 µM (active)
CC(C)Cc1nnc(NC(=O)CCNC(=O)c2ccccc2Cl)s1 | -10 | 
CCn1ccnc1CNC(=O)CC1C(=O)NCCN1Cc1ccc(F)cc1Cl (centres undefined) | -1.8 | 
C/C(=N\NC(=O)OC(C)(C)C)c1ccc[nH]1 | -10.6 | 
COc1cccc(CNCCc2c[nH]c3ccccc23)c1OCc1ccccc1F |  | 10.3 µM (active)
C[C@H](CO)N1C[C@H](C)[C@@H](CN(C)S(=O)(=O)c2ccc(Oc3ccccc3)cc2)OCc2cn(nn2)CCCC1=O | -16.1 | 
O=C(OCc1ccc([N+](=O)[O-])cc1)c1ccccn1 | 7.01 | 
COc1ccc(Cl)cc1S(=O)(=O)N1CCN(CC(=O)C(C)(C)C)CC1 | -24.2 | 
COc1cccc(NC(=S)C(C#N)=C2N(C)c3ccccc3N2C)c1 | 2.93 | 
CCOC(=O)C1=C(N)N2C(=O)C(C)SC2=C(C(=O)OCC)C1c1cc(OC)c(OC)c(OC)c1 (centres undefined) | 4.66 | 
CC(OC(=O)c1ccc(NC(=O)CC#N)cc1)C(=O)Nc1ccc(S(=O)(=O)N2CCCC2)cc1 (centres undefined) | -20 | 
Cc1ccc(N=C2SCCCN2C(=O)c2cccc(N3C(=O)CCC3=O)c2)cc1Cl | -4.22 | 
CCn1c(C)c(C)c2cc(C(=O)N3CCN(c4cccc(C)c4C)CC3)ccc21 |  | 20.6 µM (active)
O=C(NCCCc1ccccc1)C1CCC(CNc2c(N3CCCCC3)c(=O)c2=O)CC1 (centres undefined) | 4.19 | 
Cc1cccc(/C=N/NC(=O)CNc2cccc3ccccc23)n1 |  | 18.4 µM (active)

Compound | activity change, negative = growth inhibition [%] | Potency
Cc1cc2c(=O)n(CC(=O)NCC(=O)Nc3ccc(C(C)C)cc3)cnc2s1 | 1.73 | 
CCc1ccccc1N1CN(Cc2ccco2)CNC1=S | -8.58 | 
O=C1NNC(c2ccccc2)=N/C1=C\c1ccc(Cl)cc1 | 8.6 | 
O=C(O)CCCCOn1ccnc1 | -1.16 | 
C=CCn1c(SCC(=O)NCCCO)nc2sc3c(c2c1=O)CCC3 | 11.1 | 
O=C(COc1ccccc1F)Nc1ccc(C(=O)OCc2cc(=O)n3nc(C4CC4)sc3n2)cc1 | -6.06 | 
CC(C)(C)c1ccc(S(=O)(=O)NC(=O)C2(C)CCN2C(=O)CC2CC2)cc1 (centres undefined) | -15.6 | 
CC(C)CNS(=O)(=O)c1ccc(CCC(=O)NCc2ccc(Cl)cc2)cc1 | -12 | 
O=C(CN1CCN(c2ccc(O)cc2)CC1)Nc1ccc(-c2ccccc2)cc1 | -17.9 | 
O=C(Cn1cc(SCc2cccc(Cl)c2)c2ccccc21)N1CCCCC1 |  | 18.4 µM (active)
S=C(Nc1ccc(Br)cc1Cl)NC1CCN(Cc2ccccc2)CC1 |  | 18.4 µM (active)
COc1ccc(C2C3=C(OC(C)=O)c4ccccc4C3=Nc3c2c(=O)n(C)c(=O)n3C)cc1 (centres undefined) | -17.3 | 
CCOC(=O)N1CCN(C(=O)c2ccc3c(=O)n(CCc4ccc(OC)c(OC)c4)c(=O)[nH]c3c2)CC1 |  | 20.6 µM (active)
COc1cc(C(=O)Nc2ccc(OCc3cc(=O)n4ccc(C)cc4n3)cc2)cc(OC)c1OC | -7.29 | 
CCOc1cccc(OCCCOc2cccc3cccnc23)c1 | -20.9 | 
O=C(CCc1ccccc1)NNc1ccc(F)cc1 | -27.2 | 
Cc1cccc(C)c1NC(=O)CSc1nc2c([nH]1)c(=O)n(C)c(=O)n2C | -0.0789 | 
Cc1ccc(F)c(S(=O)(=O)NC(=O)C2(C)CCN2C(=O)CCc2cccs2)c1 (centres undefined) | -16.3 | 
COc1cc(/C=C2\CCCc3c2nc2ccccc2c3C(=O)O)cc(Cl)c1O | 5.4 | 
CCOC(=O)c1cnc(COc2ccccc2Cl)[nH]c1=O | -1.8 | 
C=CC[n+]1c(-c2ccc(C)cc2)csc1NNC(=O)Nc1ccccc1 |  | 10.3 µM (active)
Cc1noc2ncnc(NCc3ccccc3Cl)c12 |  | 18.4 µM (active)
CCOC(=O)N1CCN(S(=O)(=O)c2ccc(-n3cnnn3)cc2)CC1 | -11.6 | 
Cn1c(=O)c2c(nc(SCCNS(=O)(=O)c3ccccc3)n2C)n(C)c1=O | -26.8 | 
